# Experimental data published in PubChem BioAssay (EPA / NIEHS).
# Activity calls are given as the source filed them. The calls were made as follows: active = hit-call score of the fitted dose curve at least 0.9, where 1 is the maximum; inactive = score below 0.9.
# Read-out: X-box binding protein 1 (XBP1), XBP1 (gene 7494)
# Test: LTEA_HepaRG_XBP1: Life Technologies and Expression Analysis (LTEA) Assay for X-box binding protein 1 (XBP1) using HepaRG (AID 2283540)
# Conditions: mRNA level, 48 h; actives raise or lower the signal
# Protocol: LTEA_HepaRG is a cell based, multiplexed-readout assay that uses HepaRG, a human liver cell line, with measurements taken at 48 hours after chemical dosing on a 96-well plate.LTEA_HepaRG_XBP1 is one of 102 assay component(s) measured in the LTEA HepaRG cell culture assay. It is a marker of Diseases associated with XBP1 including Major Affective Disorder 7 and Bipolar Disorder.Data from the assay component LTEA_HepaRG_XBP1 was analyzed into 1 endpoint. This assay endpoint, LTEA_HepaRG_XBP1, was analyzed with bidirectional fitting relative to DMSO as the negative control and baseline of activity. Using a type of inducible reporter, measures of mRNA induction for gain or loss-of-signal activity can be used to understand regulation of transcription factor activity. To generalize the intended target to other relatable targets, this assay endpoint is annotated to the dna binding intended target family, where the subfamily is basic leucine zipper.
# A total of 1060 chemcials from the ToxCast library were tested in eight-point concentration-response experiments. Cell culture and cytotoxicity assays were conducted at Thermo Fisher Scientific's Custom Services facility (Madison, WI). A single lot of human HepaRG cells (Thermo Fisher Scientific, Frederick, MD) was used for the cell culture experiments. 96-well format collagen type I coated plates of human HepaRG cells were prepared using established methods. Briefly, cryopreserved HepaRG cells were thawed, plated at a density of approximately 100,000 cells/well in HepaRG Thaw, Plate, and General Purpose media (HPRG770, Thermo Fisher Scientific), and incubated for 48 hours. 0.5% DMSO was selected as vehicle control to balance the requisite need of DMSO in HepaRG cultures to maintain differentiation (for example, baseline metabolism, proportions of hepatocytes vs. cholangiocytes), while enabling further hepatic receptor pathway activation (for example, PXR and CAR) in response to chemical exposure. 48 hours after plating, the culture medium was replaced with HepaRG Serum-Free Incudtion Media. Cells were exposed to each test chemical in duplicate and maintained in CO2 incubators for another 48 hours. Chemical plates were thawed to room temperature and 200x concentrations of treatment groups were prepared. 8-point conentration-reponse curves were made with the highest exposure at 100 uM, followed by half-log dilutions, all in 0.5% DMSO. Each test plate contained variouse controls, induction positive controls (1mM phenobarbital), cytotoxicity positive controls ([…] aflatoxin B1), vehicle controls (0.5% DMSO), and total lysis controls (0.5% DMSO). Cell morphology images were taken using an Essen IncuCyte FLR automated microscope, with six 96-well plates imaged in about 24 minutes. Images were captured and exported and JPEG files. Spent culture media was transfered to black-well plates for the LDH assay, and remaining media was sorted at -80 C for later use. Cells were treated with RLT buffer and frozen until shipped for gene expression analysis. Total RNA was isolated from the cell suspension in 75 uL of Buffer RLT (Qiagen, Germantown, MD 20874) by Quintiles/Expression Analysis (Durham, NC) using a custom isolation procedure. Total RNA from each plate well was transferred to a preamplification plate. Fluidigm's 96.96 Dynamic ArrayTM (Fluidigm, Amsterdam, the Netherlands) technology was used for gene expression analyses by quantitative reverse transcription polymerase chain reaction (qRT-PCR, performed by Quintiles/Expression Analysis, Durham, NC)89. Standard TaqManTM Assays (Applied Biosystems/ThermoFisher Scientific, Foster City, CA) were used to assess the expression of 93 genes selected based on their selectivity and sensitivity to important hepatic receptors known to be modulated by environmental chemicals; importance in human hepatocyte functionality; and hepatotoxicity. […]
Structure (SMILES),outcome,AC50
CC(C)CC(C)(O)C#CC(C)(O)CC(C)C (stereo not given),inactive,
O=C1OC(=O)C2C3C=CC(C3)C12 (stereo not given),inactive,
CC(C)c1cccc(C(C)C)c1N1C(=O)c2ccc(O)cc2C1=O,inactive,
COCCOc1cc2cc(C(=O)NC3CCN(C(C)C)CC3)n(CC(=O)Nc3ccc(Cl)cn3)c2cn1,,12.1 µM (active)
O=C(O)c1cccc(Oc2ccccc2)c1,inactive,
O=C1CCC(N2C(=O)c3ccccc3C2=O)C(=O)N1 (stereo not given),inactive,
CNS(=O)(=O)c1cc(C(=O)N2CCC(CCN3C4CCC3CC(n3c(C)nc5ccccc53)C4)(c3cccc(F)c3)CC2)c(Cl)cc1F (stereo not given),inactive,
O=C(O)CC(O)C(=O)O (stereo not given),inactive,
CC[C@H](C)C(=O)O[C@H]1C[C@@H](C)C=C2C=C[C@H](C)[C@H](CC[C@@H]3C[C@@H](O)CC(=O)O3)[C@H]21,inactive,
CC(C)(O)c1coc(S(=O)(=O)NC(=O)Nc2c3c(cc4c2CCC4)CCC3)c1,inactive,
CCCC(=O)OCC,inactive,
O=C(NS(=O)(=O)/C=C/c1ccccc1)c1ccc(F)cc1Cl,,26.3 µM (active)
CC(C)=CCC/C(C)=C/CO,inactive,
Oc1ccc2c(c1)-c1ccccc1C2,inactive,
Nc1nc2ncc(CNc3ccc(C(=O)N[C@@H](CCC(=O)O)C(=O)O)cc3)nc2c(=O)[nH]1,inactive,
Cc1ccc(N)cc1O,inactive,
CN(C)c1ccc(N=NS(=O)(=O)O)cc1,inactive,
COc1ccc2sc(C(=O)Nc3nnn[nH]3)c(OC(C)C)c2c1,inactive,
CC[C@H]1OC(=O)[C@H](C)[C@@H](O[C@H]2C[C@@](C)(OC)[C@@H](O)[C@H](C)O2)[C@H](C)[C@@H](O[C@@H]2O[C@H](C)C[C@H](N(C)C)[C@H]2O)[C@](C)(O)C[C@@H](C)C(=O)[C@H](C)[C@@H](O)[C@]1(C)O,inactive,
Nc1ccc(Nc2ccccc2)cc1,inactive,

Structure (SMILES),outcome,AC50
CC(C)CCCCCCOC(=O)c1ccc(C(=O)OCCCCCCC(C)C)c(C(=O)OCCCCCCC(C)C)c1,inactive,
CC(C)=CCC/C(C)=C\CO,inactive,
CCOC(=O)CC(CC(=O)OCC)(OC(C)=O)C(=O)OCC,inactive,
CNCc1ccc(NC(=O)c2c[nH]c3c2C(=O)CCC3)cc1,inactive,
Cn1c(=O)cc(Oc2ccc(F)cc2F)c2cnc(NCC(C)(C)O)nc21,inactive,
CCNc1ccccc1,inactive,
CC(=O)c1ccc2c(c1)[C@H](NC(=O)c1ccc(F)cc1)[C@@H](O)C(C)(C)O2,inactive,
CC(C)=CCCC(C)CCO (stereo not given),inactive,
CC(C)CCCCCCCOC(=O)CCCCC(=O)OCCCCCCCC(C)C,inactive,
CCc1cc(SCc2sc(-c3ccc(C(F)(F)F)cc3)nc2CN2CCN(c3ccc(OC)cc3)CC2)ccc1OCC(=O)O,,94 µM (active)
COC(=O)c1c(Cl)c(Cl)c(C(=O)OC)c(Cl)c1Cl,inactive,
Cc1[nH]cnc1C[C@H]1CCc2c(C)c3ccccc3n2C1=O,,10.4 µM (active)
CC1(C)C(=O)N(Br)C(=O)N1Br,inactive,
CCOCCOCCOCCO,inactive,
O=C(OC[C@H]1O[C@@H](OC(=O)c2cc(O)c(O)c(OC(=O)c3cc(O)c(O)c(O)c3)c2)[C@H](OC(=O)c2cc(O)c(O)c(OC(=O)c3cc(O)c(O)c(O)c3)c2)[C@@H](OC(=O)c2cc(O)c(O)c(OC(=O)c3cc(O)c(O)c(O)c3)c2)[C@@H]1OC(=O)c1cc(O)c(O)c(OC(=O)c2cc(O)c(O)c(O)c2)c1)c1cc(O)c(O)c(OC(=O)c2cc(O)c(O)c(O)c2)c1,inactive,
CCn1nc(Cc2ccccc2)cc1C1CCN(C[C@H]2C[C@H](N(C)[C@@H](C(=O)O)C(C)C)C[C@@H]2c2cccc(F)c2)CC1,inactive,
C=CC(=C)CCC=C(C)C,inactive,
CC(=O)OC[C@H]1O[C@@](COC(C)=O)(O[C@H]2O[C@H](COC(C)=O)[C@@H](OC(C)=O)[C@H](OC(C)=O)[C@H]2OC(C)=O)[C@@H](OC(C)=O)[C@@H]1OC(C)=O,inactive,
CC(O)CN(CCN(CC(C)O)CC(C)O)CC(C)O (stereo not given),inactive,
C[C@](N)(Cc1ccc(O)c(O)c1)C(=O)O,inactive,
